T cruzi growth-1: inhibitors of T. cruzi proliferation; T. cruzi beta-gal in NIH3T3, GalScreen luminescence, 90 h; inhibition, % at 8.34 µM; hit rate 5.9% among 77,000; AID 624255;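 active = mean inhibition above about 93%, with at least 55% of replicates each passing it, limit read from the data, passing the limit was not always enough; inconclusive = only one of those two conditions holds; inactive = neither condition holds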
C diff HTS: C. difficile growth inhibition | Clostridium difficile clinical isolate growth, OD600, 24 h; active compounds read low | growth activity, negative = inhibition, % at 16 µg/mL (by protocol) | hit rate 0.25% among 86,000;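 active = mean growth activity at or below -80% and every replicate also at or below -80%; inconclusive = mean at or below -80% but some replicate above -80%; inactive = mean growth activity above -80%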;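 also: 0% = DMSO wells and -100% = levofloxacin 16 µg/mL wells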
T cruzi growth-2: inhibitors of T. cruzi proliferation | shares compounds with T cruzi growth-1 | AID 651739 | inhibition, % at 8.35 µM | hit rate 72% among 5,600 | T. cruzi beta-gal in NIH3T3, GalScreen luminescence, 90 h;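 active = mean replicate inhibition above about 95% and at least 55% of replicates individually reaching it, limit read from the data; inconclusive = only one of the two criteria is met; inactive = neither criterion is met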
T cruzi growth-3: inhibitors of T. cruzi proliferation. hit rate 21% among 5,600. T. cruzi beta-gal in NIH3T3, GalScreen luminescence, 90 h. inhibition, % at 2.09 µM. shares compounds with T cruzi growth-1;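 active = mean inhibition above about 95%, with at least 55% of replicates also reaching it, limit read from the data; inconclusive = meets just one of the two conditions; inactive = meets neither condition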;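 also: plate controls were neutral control median for no effect and positive control median for full effect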
NIH3T3 tox: NIH/3T3 (mouse) viability loss; shares compounds with T cruzi growth-1; NIH/3T3 viability, CellTiter-Glo ATP luminescence, 90 h; cytotoxicity (signal decrease), % at 8.35 µM; hit rate 14% among 5,600; AID 651742;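 active = mean signal decrease across replicates above about 35% based on untreated-well scatter, with enough replicates individually passing, limit read from the data; inconclusive = no rule stated though some were filed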;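 also: 0% = median of neutral control wells and 100% = median of positive control wells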
NIH3T3 tox 2: NIH/3T3 (mouse) viability loss. shares compounds with T cruzi growth-1. NIH/3T3 viability, CellTiter-Glo ATP luminescence, 90 h. inhibition, % at 24.9 µM. hit rate 56% among 5,600;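 active = mean loss of cell viability signal at or above a set limit, and enough replicates individually reaching it; inconclusive = meets only the mean limit or only the replicate share; inactive = meets neither condition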;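 also: 0% = median of neutral control wells and 100% = median of positive control wells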
Numbers without * were called inactive; ? = inconclusive; / = no result given; + = active, no number. The sample as a whole holds a higher share of hits than the screen did.

SMILES	T cruzi growth-1	C diff HTS	T cruzi growth-2	T cruzi growth-3	NIH3T3 tox	NIH3T3 tox 2
C[C@@H]1CCCCO[C@H](CN(C)Cc2ccc(C(F)(F)F)cc2)[C@@H](C)CN([C@@H](C)CO)C(=O)c2cc(NC(=O)Nc3cccc4ccccc34)ccc2O1	122.1	16.3	/	/	/	/
O=C(c1ccccc1F)N1CC(=O)N2[C@H](CO)[C@@H](c3ccc(-c4ccc(F)cc4)cc3)[C@H]2C1	/	-6.3	/	/	/	/
C[C@@H]1CN([C@@H](C)CO)C(=O)c2cc(NC(=O)c3ccncc3)ccc2O[C@@H](C)CCCCO[C@@H]1CN(C)Cc1ccc2c(c1)OCO2	28.9	-4.9	/	/	/	/
CCCC#Cc1ccc([C@@H]2[C@@H](CO)N3CCCCN(S(=O)(=O)c4ccccc4C)C[C@@H]23)cc1	115.7*	-0.1	98.2*	78.9	17.3	101.6*
C[C@@H]1CN([C@H](C)CO)C(=O)Cc2cc(NC(=O)Nc3ccccc3)ccc2O[C@H]1CN(C)Cc1ccncc1	98.3*	-2.6	-14.2	8.2	3.6	-7.7
C[C@H]1CN([C@@H](C)CO)S(=O)(=O)c2ccc(C#CC3CCCCC3)cc2O[C@@H]1CN(C)C(=O)Cc1ccncc1	83.4	/	/	/	/	/
O=C(c1ccc(F)cc1)N1CC(=O)N2[C@@H](CO)[C@@H](c3ccc(C#CC4CCCC4)cc3)[C@@H]2C1	/	19.4	/	/	/	/
C[C@H]1CN([C@@H](C)CO)C(=O)c2cc(/C=C/c3ccccc3)cnc2O[C@@H]1CN(C)S(C)(=O)=O	22.2	-3.9	/	/	/	/
C[C@H]1CN([C@@H](C)CO)C(=O)c2cc(NC(=O)NC3CCCCC3)ccc2O[C@@H]1CN(C)Cc1ccc2c(c1)OCO2	-23.1	-1.6	/	/	/	/
O=C(Nc1ccc(F)cc1)N1CCCCN2[C@@H](CO)[C@H](c3ccc(-c4ccccc4F)cc3)[C@@H]2C1	105.7*	36.4	86.6	90.3	55.2*	104.1*
CN1c2ccc(-c3cccc(F)c3)cc2[C@@H]2[C@@H](CCN2C(=O)C2CC2)[C@H]1CO	100.3*	-10.2	102.3*	101.1*	22.3	90.9*
N#C[C@H]1[C@@H](c2ccc(C#CC3CC3)cc2)[C@H](CO)N1C(=O)c1cccc(F)c1	94.3	11.7	/	/	/	/
COc1ccc(S(=O)(=O)Nc2ccc3c(c2)C(=O)N([C@@H](C)CO)C[C@@H](C)[C@@H](CN(C)Cc2ccc4c(c2)OCO4)OCCCC[C@@H](C)O3)cc1	87.5	-2.4	/	/	/	/
C[C@@H]1CN([C@H](C)CO)C(=O)c2cc(NC(=O)Nc3ccc(F)cc3)ccc2O[C@@H](C)CCCCO[C@H]1CN(C)C	39.8	-0.9	/	/	/	/
C[C@H](CO)N1C[C@H](C)[C@H](CN(C)Cc2ccccc2)Oc2ncc(-c3cncnc3)cc2C1=O	22.4	3.4	/	/	/	/
C[C@H](CO)N1C[C@H](C)[C@H](CN(C)CC2CC2)Oc2ccc(NS(=O)(=O)c3ccc(Cl)cc3)cc2C1=O	-1.6	-2.8	/	/	/	/
CO[C@@H]1CN(C)C(=O)c2cc(NC(=O)C3CC3)ccc2OC[C@H](C)N(Cc2cc(F)ccc2F)C[C@H]1C	108.6*	/	80.3	38.6	-2.3	-2.9
C[C@@H]1CN([C@H](C)CO)C(=O)Cc2cc(NC(=O)Cc3cn(C)c4ccccc34)ccc2O[C@@H]1CN(C)Cc1ccccc1	99.6*	-14.3	103.9*	46.1	14.5	40.2*
Cc1noc(C)c1S(=O)(=O)Nc1ccc2c(c1)C(=O)N([C@H](C)CO)C[C@@H](C)[C@H](CN(C)Cc1ccc(C(=O)O)cc1)OCCCC[C@@H](C)O2	43.4	4.7	/	/	/	/
CC(C)CC#Cc1ccc2c(c1)O[C@@H](CN(C)C(=O)c1cccc(F)c1)[C@@H](C)CN([C@@H](C)CO)S2(=O)=O	101.7*	8.9	105.3*	104.6*	14.0	104.1*
COc1cccc(S(=O)(=O)N[C@@H]2C=C[C@@H](CC(=O)NCc3ccccc3)O[C@H]2CO)c1	-38.0	-1.3	/	/	/	/
C[C@@H]1CN([C@@H](C)CO)C(=O)c2cc(NS(=O)(=O)c3ccc(F)cc3)ccc2O[C@@H](C)CCCCO[C@H]1CN(C)S(=O)(=O)c1ccc(Cl)cc1	105.7	0.8	/	/	/	/
COc1ccc(-c2ccc([C@H]3[C@H]4CN(C(=O)c5ccc(F)cc5)CCCCN4[C@H]3CO)cc2)cc1	76.3	11.2	/	/	/	/
Cc1noc(C)c1NC(=O)Nc1cccc2c1O[C@@H](CN(C)S(=O)(=O)c1ccc(F)cc1)[C@@H](C)CN([C@H](C)CO)C2=O	29.4	1.2	/	/	/	/
C[C@H](CO)N1C[C@H](C)[C@H](CN(C)S(=O)(=O)c2ccc(F)cc2)Oc2c(NS(=O)(=O)c3ccc(Cl)cc3)cccc2C1=O	45.7	67.2	/	/	/	/
CC(C)NC(=O)N1[C@@H](C#N)[C@@H](c2ccc(C#CC3CCCC3)cc2)[C@@H]1CO	105.3*	2.9	101.4*	77.4	8.1	27.2*
C[C@H]1CN([C@@H](C)CO)S(=O)(=O)c2ccc(/C=C/c3ccccc3)cc2O[C@H]1CN(C)Cc1cccnc1	/	4.0	/	/	/	/

Assay outcomes as filed in PubChem.
